The source made the active and inactive calls.
What was measured:
Albumin (Bos taurus) = Albumin (Bos taurus) (UniProt P02769); assay: compounds binding labelled BSA control protein – biochemical, small-molecule microarray, Alexa647 label, 635/667 nm fluorescence, artefact control for SMM control protein annotation, profiling panel (AID 1118); settings: BSA-A647 binding, fluorescence 635 nm, higher = more signal;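 also: score merges 667 nm emission intensity and signal-to-noise per printed compound spot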
Sequence of Albumin (Bos taurus) (P02769 whole entry, looked up): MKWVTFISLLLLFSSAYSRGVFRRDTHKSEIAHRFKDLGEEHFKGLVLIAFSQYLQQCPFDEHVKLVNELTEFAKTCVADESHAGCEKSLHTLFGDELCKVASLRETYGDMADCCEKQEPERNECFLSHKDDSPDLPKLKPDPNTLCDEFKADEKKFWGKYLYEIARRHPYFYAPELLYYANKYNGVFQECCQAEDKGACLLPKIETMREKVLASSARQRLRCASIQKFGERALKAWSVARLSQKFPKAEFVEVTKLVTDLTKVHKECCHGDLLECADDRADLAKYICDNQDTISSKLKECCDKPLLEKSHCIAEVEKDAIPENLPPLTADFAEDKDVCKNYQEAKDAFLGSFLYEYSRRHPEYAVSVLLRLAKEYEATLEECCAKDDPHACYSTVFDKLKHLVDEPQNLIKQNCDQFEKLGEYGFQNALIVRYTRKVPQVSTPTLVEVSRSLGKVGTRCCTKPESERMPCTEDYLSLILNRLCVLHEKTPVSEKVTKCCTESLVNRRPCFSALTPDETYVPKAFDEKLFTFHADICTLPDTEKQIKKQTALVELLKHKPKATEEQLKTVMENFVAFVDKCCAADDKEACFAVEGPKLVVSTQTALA

[1] = probe aXIP binding to arrayed compounds – biochemical, NeuroSMM set, 635/667 nm fluorescence, primary screen (AID 1119); settings: small-molecule microarray, higher = more signal, called active from +8 up or from −8 down;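 also: probe is the protein aXip251-270 applied at 1 µg/mL to compound-printed slides; binding of probe to printed compounds measured as 667 nm fluorescence plus signal to noise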
[2] = probe aNOTCH3 binding on compound microarray – biochemical, small-molecule microarray, 635/667 nm fluorescence, primary screen (AID 1120); settings: higher = more signal;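 also: probe is a biotin-tagged antibody raised against NOTCH3 rather than NOTCH3 protein; score merges spot fluorescence near 667 nm with spot signal to noise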
[3] = probe aNOTCH2 binding on compound microarray – biochemical, small-molecule microarray, 635/667 nm fluorescence, primary screen (AID 1121); settings: higher = more signal;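 also: score merges feature fluorescence read at 667 nm with its signal to noise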
[4] = target: Carbonic anhydrase 2 (Homo sapiens) (UniProt P00918); assay: compounds binding carbonic anhydrase 2 – biochemical, small-molecule microarray, Alexa647-labelled CAII, profiling panel (AID 1122); settings: CAII-A647 binding fluorescence, higher = more signal
[5] = COS7 lysate on small-molecule microarray, probe aHis, 635 nm (AID 1123); settings: COS7 cell lysate, fluorescence, higher = more signal;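 also: z-score combines 667nm fluorescence intensity with signal-to-noise per printed compound spot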
[6] = probe aLAP1 signal on lysate-treated microarray – cell lysate, small-molecule microarray, COS7 lysate, primary screen (AID 1124); settings: probe aLAP1, fluorescence, higher = more signal;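 also: lysate comes from COS7 cells expressing LAP1 and is applied at 0.3 µg/mL; score merges spot fluorescence near 667 nm with signal-to-noise over triplicate slides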
Sam68 (KHDRBS1) = assay: compounds binding KHDRBS1 protein – biochemical, small-molecule microarray, 635 nm fluorescence, primary screen (AID 1125); settings: higher = more signal;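 also: score merges 667 nm channel intensity with signal to noise over triplicate slides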
[7] = system: Chordin-like protein 2 (CHRDL2); assay: compounds binding chordin-like 2 – biochemical, small-molecule microarray, 635 nm fluorescence, primary screen (AID 1126); settings: fluorescence 635 nm, higher = more signal;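 also: printed compound slides probed with Chrdl2 protein at 4 µg/mL for 1 h at 4 C; score merges 667 nm emission intensity with signal to noise over three replicate slides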
[8] = target: Concanavalin-A (Canavalia ensiformis) (UniProt P02866); assay: compounds binding concanavalin A lectin – biochemical, small-molecule microarray, Alexa647 label, 635 nm, artefact control for SMM control protein annotation, primary screen (AID 1127); settings: ConA-A647 binding fluorescence, higher = more signal;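 also: z combines 667 nm emission intensity with signal-to-noise across three replicate slides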
Sequence of Concanavalin-A (Canavalia ensiformis) (P02866 whole entry, looked up): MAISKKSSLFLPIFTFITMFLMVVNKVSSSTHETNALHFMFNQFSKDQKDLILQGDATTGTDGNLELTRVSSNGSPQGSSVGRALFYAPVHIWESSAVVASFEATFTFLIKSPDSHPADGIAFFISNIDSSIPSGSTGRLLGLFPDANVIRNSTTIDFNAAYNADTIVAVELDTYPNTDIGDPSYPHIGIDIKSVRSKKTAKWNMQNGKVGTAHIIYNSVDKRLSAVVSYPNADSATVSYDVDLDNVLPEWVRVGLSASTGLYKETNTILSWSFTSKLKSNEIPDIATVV

[9] = compounds binding Alexa647 anti-His antibody – biochemical, small-molecule microarray, 635 nm fluorescence, artefact control for SMM control protein annotation, primary screen (AID 1128); settings: higher = more signal;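 also: score merges feature fluorescence with signal-to-noise for each printed compound spot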
[10] = system: Human papillomavirus type 1a E7 protein (residues 1-88); assay: HPV1a E7 small-molecule binders, primary screen, biochemical, small-molecule microarray, residues 1-88, 635 nm (AID 1129); settings: small-molecule microarray binding, fluorescence 635 nm; higher = more signal
[11] = target: Focal adhesion kinase 1 (Homo sapiens) (UniProt Q05397); assay: PTK2 protein binding on printed compound slides – biochemical, small-molecule microarray, 635/667 nm fluorescence, BSA, DTT, primary screen (AID 1130); settings: 635 nm fluorescence, higher = more signal;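 also: composite of spot emission at 667 nm and signal to noise over triplicate slides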
Sequence of Focal adhesion kinase 1 (Homo sapiens) (Q05397 whole entry, looked up): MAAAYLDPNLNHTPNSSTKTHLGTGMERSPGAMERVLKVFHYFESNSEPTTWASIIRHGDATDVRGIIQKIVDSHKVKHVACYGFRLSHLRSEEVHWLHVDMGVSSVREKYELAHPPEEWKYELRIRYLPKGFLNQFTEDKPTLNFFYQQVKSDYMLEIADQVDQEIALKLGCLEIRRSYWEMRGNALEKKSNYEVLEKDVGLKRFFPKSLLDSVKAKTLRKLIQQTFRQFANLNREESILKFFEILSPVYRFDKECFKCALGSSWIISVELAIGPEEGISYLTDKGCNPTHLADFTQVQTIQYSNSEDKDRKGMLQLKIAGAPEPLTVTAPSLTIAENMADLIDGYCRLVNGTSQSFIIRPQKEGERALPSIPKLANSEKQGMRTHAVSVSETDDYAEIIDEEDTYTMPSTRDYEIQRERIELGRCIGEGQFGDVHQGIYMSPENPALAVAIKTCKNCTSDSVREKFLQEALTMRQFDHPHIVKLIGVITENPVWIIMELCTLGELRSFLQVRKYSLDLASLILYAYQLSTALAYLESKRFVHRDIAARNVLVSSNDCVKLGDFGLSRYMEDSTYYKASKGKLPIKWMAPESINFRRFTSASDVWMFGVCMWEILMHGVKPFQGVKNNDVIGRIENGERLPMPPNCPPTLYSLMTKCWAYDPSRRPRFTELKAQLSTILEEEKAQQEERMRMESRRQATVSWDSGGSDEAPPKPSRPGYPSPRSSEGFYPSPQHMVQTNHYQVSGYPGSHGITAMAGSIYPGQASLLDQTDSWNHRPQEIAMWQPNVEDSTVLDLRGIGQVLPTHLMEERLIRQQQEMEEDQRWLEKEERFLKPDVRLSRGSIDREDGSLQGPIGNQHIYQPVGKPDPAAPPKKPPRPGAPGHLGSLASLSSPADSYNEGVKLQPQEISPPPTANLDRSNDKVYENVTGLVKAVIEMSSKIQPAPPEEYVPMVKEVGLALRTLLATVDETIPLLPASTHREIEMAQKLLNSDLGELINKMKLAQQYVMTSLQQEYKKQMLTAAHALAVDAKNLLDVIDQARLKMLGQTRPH

[12] = system: Fibrinogen (Alexa647-labelled); assay: Alexa647-fibrinogen binding to printed small molecules – biochemical, small-molecule microarray, 635/667 nm fluorescence, artefact control for SMM control-protein annotation, profiling panel (AID 1131); settings: fibrinogen-A647 binding fluorescence, higher = more signal;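 also: z-score merges 667 nm fluorescence with per-spot signal-to-noise over triplicate slides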
[13] = target: Follistatin (Homo sapiens) (UniProt P19883); assay: FST protein binding to printed compounds – biochemical, small-molecule microarray, 635/667 nm fluorescence, primary screen (AID 1132); settings: 635 nm fluorescence, higher = more signal
Sequence of Follistatin (Homo sapiens) (P19883 whole entry, looked up): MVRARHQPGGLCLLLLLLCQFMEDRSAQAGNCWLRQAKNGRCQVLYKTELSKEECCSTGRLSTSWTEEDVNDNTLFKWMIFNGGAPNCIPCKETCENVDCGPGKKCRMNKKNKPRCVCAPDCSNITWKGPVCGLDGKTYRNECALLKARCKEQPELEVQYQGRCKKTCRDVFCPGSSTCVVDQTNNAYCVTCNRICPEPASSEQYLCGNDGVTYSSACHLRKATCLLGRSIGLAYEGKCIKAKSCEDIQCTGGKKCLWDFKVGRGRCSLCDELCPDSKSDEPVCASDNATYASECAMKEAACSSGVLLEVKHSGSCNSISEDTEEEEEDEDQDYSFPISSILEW

[14] = target: Fibroblast growth factor 2 (Homo sapiens) (UniProt P09038); assay: basic fibroblast growth factor binding to printed compounds – biochemical, small-molecule microarray, 635/667 nm fluorescence, primary screen (AID 1133); settings: FGF2, fluorescence 635/667, higher = more signal
Sequence of Fibroblast growth factor 2 (Homo sapiens) (P09038 whole entry, looked up): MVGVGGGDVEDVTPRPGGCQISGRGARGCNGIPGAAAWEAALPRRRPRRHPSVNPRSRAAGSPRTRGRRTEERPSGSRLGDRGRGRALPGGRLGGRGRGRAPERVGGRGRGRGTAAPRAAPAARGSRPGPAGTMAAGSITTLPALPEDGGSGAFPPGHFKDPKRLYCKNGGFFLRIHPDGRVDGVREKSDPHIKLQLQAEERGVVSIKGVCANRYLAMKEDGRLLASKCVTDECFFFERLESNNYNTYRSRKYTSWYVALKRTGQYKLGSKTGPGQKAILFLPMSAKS

[15] = JC-1 mitochondrial potential readout, lung cancer cells – cell-based, A549, JC-1 fluorescence, basal, 24 h, 100 nL, profiling panel (AID 1138); settings: higher = more signal;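 also: A549 lung adenocarcinoma cells under basal conditions with no added stimulus; test concentration not given here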
Lefty1 = Lefty1 protein binding to printed compounds – biochemical, small-molecule microarray, 635/667 nm fluorescence, primary screen (AID 1139); settings: fluorescence 635/667, higher = more signal
[16] = system: wheat germ agglutinin (Triticum aestivum), Alexa647-labelled; assay: Alexa647-WGA lectin binding to printed small molecules – biochemical, small-molecule microarray, 635/667 nm fluorescence, artefact control for SMM control-protein annotation, profiling panel (AID 1140); settings: WGA-A647 binding, 635 nm fluorescence, higher = more signal;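 also: score merges 667 nm feature emission with signal to noise over triplicate slides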
[17] = target: Luciferin 4-monooxygenase (Photinus pyralis) (UniProt P08659); assay: inhibition of purified Photinus pyralis luciferase – biochemical, luminescence, purified enzyme, 2006 set, primary screen (AID 1141); settings: purified firefly luciferase, SteadyGlo luminescence, 30 min; higher = more signal, called active from +8 up or from −8 down;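 also: cell-free assay with purified firefly luciferase at 100 ng per well in PBS; test concentration not given here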
Sequence of Luciferin 4-monooxygenase (Photinus pyralis) (P08659 whole entry, looked up): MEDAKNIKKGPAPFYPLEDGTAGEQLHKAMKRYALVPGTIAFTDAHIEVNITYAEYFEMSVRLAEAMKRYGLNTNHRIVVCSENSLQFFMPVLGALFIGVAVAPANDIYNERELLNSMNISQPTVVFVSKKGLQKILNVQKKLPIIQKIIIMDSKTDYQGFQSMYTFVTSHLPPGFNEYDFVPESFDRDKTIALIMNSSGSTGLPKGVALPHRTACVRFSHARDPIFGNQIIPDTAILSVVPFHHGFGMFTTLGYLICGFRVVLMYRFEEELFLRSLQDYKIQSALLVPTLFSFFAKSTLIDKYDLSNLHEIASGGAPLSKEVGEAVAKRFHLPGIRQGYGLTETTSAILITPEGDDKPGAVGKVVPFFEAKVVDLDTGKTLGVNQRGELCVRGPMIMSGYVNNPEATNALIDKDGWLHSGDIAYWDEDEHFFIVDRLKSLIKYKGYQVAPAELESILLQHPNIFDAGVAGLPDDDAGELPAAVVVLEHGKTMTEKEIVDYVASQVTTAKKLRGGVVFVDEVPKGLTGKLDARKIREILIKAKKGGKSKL

Row | Structure (SMILES) | composite z-score (Albumin (Bos taurus)) | composite Z-score [1] | composite z-score [2] | composite z-score [3] | composite z-score [4] | composite z-score [5] | composite z-score [6] | composite z-score (Sam68 (KHDRBS1)) | composite z-score [7] | composite z-score [8] | composite z-score [9] | composite z-score [10] | composite z-score [11] | composite z-score [12] | composite z-score [13] | composite z-score [14] | z-score [15] | composite z-score (Lefty1) | composite z-score [16] | z-score [17]
1 | O=C(NCc1ccc(F)cc1)[C@H]1C[C@H]2C(=O)N3CCC[C@H]3C(=O)N2[C@H]1c1ccc(O)cc1 | -1.3 | 0.081 (inactive) | -0.303 | -0.198 | -0.0109 | -0.136 | 1.09 | -0.732 | 0.857 | 0.72 | -0.279 | -0.825 | -0.753 | 0.137 | 0.699 | 0.75 | -0.0591 | -0.557 | -0.554 | -0.0877 (inactive)
2 | COC(=O)[C@@]1(Cc2ccc(OC)cc2)[C@H]2c3cc(C(=O)N4CCCC4)n(CCn4cc([N+](=O)[O-])nc4C)c3C[C@H]2CN1C(=O)c1ccccc1 | 1.05 | 0.146 (inactive) | 1.67 | 1 | 0.62 | 3.37 | 0.913 | 0.654 | 0.406 | 0.716 | 3.4 | 1.2 | 1.07 | 1 | 0.116 | -0.322 | 1.33 | -0.19 | 0.907 | 1.22 (inactive)
3 | COc1ccc(C(O)C2C=CC3C(=O)NC(=O)C3N2Nc2ccc(Cl)cc2Cl)c2ccccc12 (stereo not given) | 0.678 | 0.309 (inactive) | 0.0328 | 0.0856 | 0.602 | 1.94 | 0.709 | 0.35 | -0.359 | 0.934 | 1.54 | 1.15 | 0.486 | 0.925 | 0.797 | -0.19 | -0.209 | -0.0846 | 1.19 | -1.93 (inactive)
4 | CC(C)C[C@@H]1NC(=O)[C@@]23C(=O)N[C@@H](Cc4ccccc4)C2[C@H](C)[C@@]2(C)O[C@H]2C3/C=C/C/C=C\CNC(=O)CNC1=O (stereo not given in full) | 0.0829 | -0.568 (inactive) | -0.0869 | -0.14 | 0.719 | 0.283 | 0.0471 | 0.613 | 0.322 | 0.423 | 0.256 | 0.088 | -0.0353 | 0.177 | 0.929 | 0.766 | -0.0173 | 0.938 | 0.375 | -0.321 (inactive)
5 | COc1cc(CO)cc(I)c1O[C@H]1C=C(C(=O)NCCO)C[C@@H](NC2CCCCCC2)[C@@H]1O | 0.441 | -0.228 (inactive) | 0.106 | -0.161 | 0.579 | -0.103 | 0.993 | 1.33 | 0.714 | 0.747 | 0.34 | 1.14 | -0.433 | 0.794 | 0.931 | 1.01 | 1.88 | 1.37 | 0.246 | 4.69 (inactive)
6 | O=C1O[C@H](Cc2ccccc2)[C@@H]2[C@H]3C=CCCC=C3CN2[C@H]1Cc1ccc(O)cc1 | -0.314 | -0.263 (inactive) | 0.0208 | -0.122 | 0.746 | -0.265 | -0.256 | -1.09 | -0.278 | -0.211 | 1.38 | -1.36 | 0.203 | -2.73 | 0.16 | -0.579 | -0.653 | 0.262 | 0.778 | -0.992 (inactive)
7 | CN(C)CCCCNC(=O)[C@H]1C[C@H]2C(=O)NCC(=O)N2[C@H]1c1ccc(O)cc1 | -0.411 | 0.312 (inactive) | -0.368 | -0.13 | 0.712 | 0.0967 | -0.537 | -0.714 | 0.367 | 0.342 | 0.489 | -0.791 | -0.424 | -0.473 | 0.481 | 0.304 | -0.124 | 0.057 | 1.08 | 0.836 (inactive)
8 | O=C1O[C@H](c2ccccc2)[C@H](c2ccccc2)N2[C@H]1[C@@H](C(=O)O)[C@]1(C(=O)Nc3ccc(C#CCCO)cc31)[C@H]2c1ccc(OCCO)cc1 | 0.316 | 0.0388 (inactive) | 0.0026 | 0.015 | 0.596 | 2.2 | 1.38 | 1.08 | 1.11 | 0.891 | 2.27 | 1.22 | 0.146 | 0.974 | 1.22 | 1.16 | 0.747 | 0.0897 | 1.17 | -3.11 (inactive)
9 | CC(C)(C)N1CC=CC23O[C@@H]4C=CCCOC(=O)C4[C@H]2C(=O)N(CCCCCCO)[C@@H]3C1=O (stereo not given in full) | -0.188 | -0.192 (inactive) | -0.0716 | -0.124 | 0.834 | -0.0431 | 0.0582 | 0.28 | -1.29 | -0.202 | 0.129 | 0.11 | -0.385 | -0.959 | -0.327 | -1.16 | 0.223 | -0.0747 | -1.2 | -0.876 (inactive)
10 | C=CCC(OC(C)=O)[C@@H]1[C@@H](N(Cc2cccc3ccccc23)C(=O)c2ccc(-c3ccccc3)cc2)c2cc(OCCCO)ccc2N1C(=O)Cc1ccc2ccccc2c1 (stereo not given in full) | 0.364 | -0.902 (inactive) | 0.0276 | -0.0809 | 0.268 | 0.376 | 0.0109 | -0.518 | 0.0624 | -0.214 | 0.203 | 0.0951 | -0.166 | -0.052 | 0.592 | 0.0824 | 0.412 | -0.415 | -0.194 | 0.223 (inactive)
11 | O=C1O[C@@H](c2ccccc2)[C@@H](c2ccccc2)N2[C@@H](c3ccc(OCCO)cc3)[C@]3(C(=O)Nc4ccc(C#CC5(O)CCCCCC5)cc43)[C@@H](C(=O)O)[C@H]12 | 0.572 | -0.014 (inactive) | 0.0745 | -0.0725 | 0.685 | 0.969 | 0.58 | 1.34 | -0.458 | 0.994 | 2.8 | 1.18 | 1.24 | 0.832 | 0.776 | 0.155 | 0.741 | 0.68 | 0.601 | -2.86 (inactive)

Source: PubChem BioAssay
